Inconclusive results are not listed. Calls of active or inactive are those of the source. Unless noted, calls come from the whole dose curve; as a rule, active = well fitted curve in the direction sought with a large enough effect; inconclusive = small, poorly fitted or top-dose-only effect, or another doubt; inactive = no such curve, though single readings can be large; an effect the other way counts as inactive or inconclusive.
What was measured:
[1] = biological target: Lysosomal acid glucosylceramidase (Homo sapiens) (UniProt P04062); assay: Glucocerebrosidase-p2 (AID 348; in the data active = potency below about 10 µM; note: potency is the fitted concentration of half-maximal effect); conditions: purified GBA, blue fluorogenic substrate, 40 min
Summary of the method: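 Compounds titrated from 0.6 nM upwards against 0.2 nM enzyme in pH 5.9 citric acid/KH2PO4, taurocholate, tween-20; blue fluorogenic substrate 80 uM, 40 min room temperature, stopped and read Ex 365/Em 440 for AC50.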

[2] = AP1 Signaling Pathway (AID 357; active = well fitted curve in either direction with a large enough effect, not every such curve was filed as active;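 note: ME-180 reporter cells stimulated with EGF at its EC50 level; % is set by controls: 0 for no effect and ±100 for the full control effect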); conditions: ME-180 AP-1-bla reporter, EGF-induced, beta-lactamase ratio, 5 h; at 7.69 µM (top of the series) unless noted
Summary of the method: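 AP-1-bla ME-180 cells, Opti-MEM + 0.5% dialyzed FBS, plated overnight 37 °C. Cpd titration + EC50 EGF, 5 h 37 °C. CCF4 2.5 h RT; ex 405, em 460/530 ratio → %activity, AC50.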

[3] = biological target: Cytochrome P450 1A2 (Homo sapiens) (UniProt P05177); assay: p450-cyp1a2 (AID 410; calls by dose curve; note: potency is the fitted concentration of half-maximal effect); conditions: recombinant CYP1A2, luciferin-ME demethylation, luminescence; series mostly up to 57 µM
Summary of the method: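 Inhibition was calculated relative to 57 uM furafylline (full inhibition). The reaction used human CYP1A2 at 20nM with Luciferin-ME at its Km, 100uM, driven by an NADPH-regenerating system for 60 min at room temperature.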

[4] = NFAT Signaling Pathway (AID 444; active = well fitted curve in either direction with a large enough effect, not every such curve was filed as active;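 note: carbachol stimulus at about its EC50 of 1 µM final; % is set by controls: 0 for no effect and ±100 for the full control effect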); conditions: Jurkat NFAT-bla M1, carbachol, beta-lactamase ratio, 5 h; at 7.69 µM (top of the series) unless noted
Summary of the method: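 Read-out: CCF4 FRET ratio (460 nm/530 nm) after 1 h RT dye loading, used for %activity and AC50 from titration series. Cells: Jurkat NFAT-β-lactamase/M1 line, treated with compound plus 1 uM carbachol for 5 h, 37 °C.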

[5] = Stat Signaling Pathway (AID 446; active = well fitted curve in either direction with a large enough effect, not every such curve was filed as active;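 note: ME-180 cervical cancer cells given 40 pM IL-6 alongside compound; SIE-controlled beta-lactamase reporter measured as 460/530 nm FRET emission ratio; % is set by controls: 0 for no effect and ±100 for the full control effect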); conditions: ME-180 SIE beta-lactamase reporter, IL-6 stimulated, 5 h; at 7.69 µM (top of the series) unless noted
Summary of the method: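 ME-180 cells carrying a SIE-driven beta-lactamase reporter are stimulated with 40 pM IL-6 for 5 h at 37C in the presence of compound. The 460/530 nm FRET substrate ratio is read after 2.5 h at RT. Data are normalised to 300 pM IL-6 and to 125 nM JAK inhibitor controls.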

[6] = biological target: Glucocorticoid receptor (Homo sapiens) (UniProt P04150); assay: GR-GFP Redistribution (AID 450;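 active = compounds whose dose series gives a full or clear partial fitted curve of increased nuclear translocation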; note: potency is the fitted concentration of half-maximal effect); conditions: U2OS GR-GFP nuclear translocation, laser cytometry, 2 h
[7] = biological target: Glucocorticoid receptor (Homo sapiens) (UniProt P04150); assay: GR-EFC Redistribution (AID 451; calls by dose curve; note: potency is the fitted concentration of half-maximal effect); conditions: CHO-K1 GR-EFC translocation, beta-gal luminescence, 2 h
Summary of the method: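 Translocation of GR-ED fusion to nuclear EA restores b-gal, read by luminescence after 1 h room-temperature detection. Engineered CHO-K1 biosensor cells, 1,000/well, exposed 2 h at 37 C to titrations up to 46 uM final.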

[8] = biological target: Mitogen-activated protein kinase 10 (Mus musculus) (UniProt Q61831); assay: JNK3 AlphaScreen Assay (AID 530; active = well fitted curve in either direction with a large enough effect, not every such curve was filed as active;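 note: kinase came from lysate of stimulated human HepG2 cells; signal reports phosphorylation of biotinylated GST-cJun 1-79 at Ser73 with 10 µM ATP; % is set by controls: 0 for no effect and ±100 for the full control effect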); conditions: JNK3 lysate, c-Jun phosphorylation; series mostly up to 57.1 µM
Summary of the method: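 Room-temperature AlphaScreen kinase assay; pre-activated HepG2 lysate as JNK3 source, biotin-GST-cJun(1-79) substrate, 10 uM ATP, compound 15 min preincubation.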

[9] = biological target: 3',5'-cyclic-AMP phosphodiesterase 4B (Homo sapiens) (UniProt Q07343); assay: qHTS Assay for Inhibitors of PDE-IV (AID 607; active = well fitted activation curve with a large enough effect in the main read-out, with a control signal flat, not every such curve was filed as active; note: % of control where 0% means no effect); conditions: HEK293 ACTOne CNG channel cells, membrane potential fluorescence; series mostly up to 22.9 µM
Summary of the method: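 HEK293 ACTOne cells with CNG channel (1000/well), endogenous PDE4; membrane potential dye, compounds up to 22.9 uM final. Fluorescence Ex 535/Em 590; RO 20-1724 (100 uM final) as reference.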

[10] = biological target: Cytochrome P450 3A4 (Homo sapiens) (UniProt P08684); assay: qHTS Assay for Inhibitors and Substrates of Cytochrome P450 3A4 (AID 884); conditions: recombinant CYP3A4, Luciferin-PPXE luminescence; series mostly up to 57.1 µM; note: % is set by controls: 0 for no effect and ±100 for the full control effect; nearly all actives have a fitted effect of over 50% in size
Summary of the method: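 20 nM human CYP3A4 with 25 uM Luciferin-PPXE (at KM) in 200 mM KPO4, preincubated 10 min with compound; NADPH regeneration started a 60 min RT reaction. Luciferin detected by luminescence, normalized to 57 uM ketoconazole as full inhibition.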

[11] = biological target: Cytochrome P450 3A4 (Homo sapiens) (UniProt P08684); assay: qHTS Assay for Activators of Cytochrome P450 3A4 (AID 885); conditions: recombinant CYP3A4, Luciferin-PPXE luminescence, 60 min; series mostly up to 57.1 µM; note: nearly all actives have a fitted effect of over 65% in size; note: potency is the fitted concentration of half-maximal effect
Summary of the method: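 Human CYP3A4 (20 nM) with Luciferin-PPXE at 25 uM (its KM) in 200 mM KPO4; 10 min compound preincubation, then NADPH regeneration and 60 min reaction at RT. Luciferin read by luminescence; normalized to 57 uM ketoconazole full inhibition.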

[12] = biological target: Dual specificity protein kinase CLK4 (Homo sapiens) (UniProt Q9HAZ1); assay: qHTS Assay for Inhibitors of CDC-like Kinase 4 (ADP-FP Assay) (AID 1795); conditions: Transcreener ADP fluorescence polarization; series mostly up to 50 µM;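 note: recombinant human CLK4 phosphorylating RS repeat peptide at 1 µM ATP; % is set by controls: 0 for no effect and ±100 for the full control effect; nearly all actives have a fitted effect of over 60% in size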
Summary of the method: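 Inhibition of ADP formation by 6.25 nM Clk4 is measured using 1 uM ATP and 100 uM RS repeat peptide over one hour. Produced ADP displaces a fluorescent tracer from antibody, lowering polarization.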

[13] = biological target: Ubiquitin carboxyl-terminal hydrolase 1 (Homo sapiens) (UniProt O94782); assay: Inhibitors of USP1/UAF1: Pilot qHTS (AID 504865); conditions: purified USP1/UAF1, Ub-rhodamine cleavage fluorescence; series mostly up to 54.9 µM;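 note: rhodamine fluorescence freed from ubiquitin-rhodamine substrate followed over time; top concentration of the series differs between compounds; % is set by controls: 0 for no effect and ±100 for the full control effect; nearly all actives have a fitted effect of over 35% in size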
Summary of the method: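 Kinetic fluorescence assay: 1nM USP1/UAF1, 15 min compound preincubation, then 150nM Ub-Rho; 480/540 nm.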

[14] = Primary qHTS for small molecule stabilizers of the endoplasmic reticulum resident proteome: Secreted ER Calcium Modulated Protein (SERCaMP) assay (AID 1508630); conditions: SH-SY5Y GLuc-SERCaMP (Gaussia luciferase released on ER calcium loss) secretion, thapsigargin, luminescence; series mostly up to 38.4 µM; note: % is set by controls: 0 for no effect and ±100 for the full control effect
Summary of the method: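 GLuc-SERCaMP-expressing SH-SY5Y cells, pretreated 16 h with compound, are challenged with thapsigargin to empty ER calcium stores; after 4 h, coelenterazine is added directly to the medium and luminescence is imaged.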

[15] = biological target: Cytochrome P450 2C19 (Homo sapiens) (UniProt P33261); assay: qHTS Assay for Inhibitors and Substrates of Cytochrome P450 2C19 (AID 899); conditions: recombinant CYP2C19, luciferin-H EGE luminescence; series mostly up to 57.1 µM; note: potency is the fitted concentration of half-maximal effect; nearly all actives have a fitted effect of over 60% in size
Summary of the method: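 5nM enzyme + 10uM Luciferin-H EGE (=KM), 50mM KPO4; cpd pin-transferred, 10 min 37C; NADPH regen, 60 min 37C; stopped w/ luciferin detection reagent, 20 min; luminescence. Normalized to 57uM ketoconazole (AC100).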

[16] = biological target: Cytochrome P450 2C9 (Homo sapiens) (UniProt P11712); assay: qHTS Assay for Inhibitors and Substrates of Cytochrome P450 2C9 (AID 883); conditions: recombinant CYP2C9, luciferin-H luminescence, 60 min; series mostly up to 57.1 µM; note: nearly all actives have a fitted effect of over 60% in size; note: potency is the fitted concentration of half-maximal effect
Summary of the method: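 Inhibition of CYP2C9 is scored as loss of luminescence, with 57uM sulphaphenazole defining 100% inhibition. Substrate Luciferin-H is used at 100uM, equal to its KM; enzyme at 10nM in 25mM KPO4, 60 min at 37C with NADPH regeneration.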

[17] = biological target: Glutathione peroxidase 1 (Homo sapiens) (UniProt P07203); assay: Primary qHTS Assay for Inhibitors of Recombinant Selenoprotein Glutathione Peroxidase 1 (GPX1) (AID 1845191); conditions: recombinant GPX1, GR-coupled NADPH fluorescence, 15 min; series mostly up to 48.8 µM; note: % is set by controls: 0 for no effect and ±100 for the full control effect; nearly all actives have a fitted effect of over 65% in size
Summary of the method: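 10 nM GPX1 + cpd, 30 min RT; start w/ 1 mM GSH, 0.5 mM cumene hydroperoxide, 0.5 mM NADPH, 100 nM GR, 0.01% BSA; buffer 50 mM Tris-HCl pH 7.5, 2 mM EDTA, 150 mM NaCl; Fl 340/450, 0 & 15 min.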

Sequence of Cytochrome P450 3A4 (Homo sapiens) (P08684 whole entry, looked up): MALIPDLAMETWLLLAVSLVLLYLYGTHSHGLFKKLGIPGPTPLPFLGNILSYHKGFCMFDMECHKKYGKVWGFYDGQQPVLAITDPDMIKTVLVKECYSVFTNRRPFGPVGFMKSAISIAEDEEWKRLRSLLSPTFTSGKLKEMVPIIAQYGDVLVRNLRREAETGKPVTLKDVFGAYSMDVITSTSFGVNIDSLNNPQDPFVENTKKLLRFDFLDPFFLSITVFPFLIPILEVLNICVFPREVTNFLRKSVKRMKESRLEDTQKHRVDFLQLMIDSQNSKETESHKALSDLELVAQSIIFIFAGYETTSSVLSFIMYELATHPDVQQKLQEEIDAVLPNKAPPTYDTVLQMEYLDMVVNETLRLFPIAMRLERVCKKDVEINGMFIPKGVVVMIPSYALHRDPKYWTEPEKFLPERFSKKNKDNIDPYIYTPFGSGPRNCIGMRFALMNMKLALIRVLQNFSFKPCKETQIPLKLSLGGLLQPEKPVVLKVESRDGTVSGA
Sequence of 3',5'-cyclic-AMP phosphodiesterase 4B (Homo sapiens) (Q07343 whole entry, looked up): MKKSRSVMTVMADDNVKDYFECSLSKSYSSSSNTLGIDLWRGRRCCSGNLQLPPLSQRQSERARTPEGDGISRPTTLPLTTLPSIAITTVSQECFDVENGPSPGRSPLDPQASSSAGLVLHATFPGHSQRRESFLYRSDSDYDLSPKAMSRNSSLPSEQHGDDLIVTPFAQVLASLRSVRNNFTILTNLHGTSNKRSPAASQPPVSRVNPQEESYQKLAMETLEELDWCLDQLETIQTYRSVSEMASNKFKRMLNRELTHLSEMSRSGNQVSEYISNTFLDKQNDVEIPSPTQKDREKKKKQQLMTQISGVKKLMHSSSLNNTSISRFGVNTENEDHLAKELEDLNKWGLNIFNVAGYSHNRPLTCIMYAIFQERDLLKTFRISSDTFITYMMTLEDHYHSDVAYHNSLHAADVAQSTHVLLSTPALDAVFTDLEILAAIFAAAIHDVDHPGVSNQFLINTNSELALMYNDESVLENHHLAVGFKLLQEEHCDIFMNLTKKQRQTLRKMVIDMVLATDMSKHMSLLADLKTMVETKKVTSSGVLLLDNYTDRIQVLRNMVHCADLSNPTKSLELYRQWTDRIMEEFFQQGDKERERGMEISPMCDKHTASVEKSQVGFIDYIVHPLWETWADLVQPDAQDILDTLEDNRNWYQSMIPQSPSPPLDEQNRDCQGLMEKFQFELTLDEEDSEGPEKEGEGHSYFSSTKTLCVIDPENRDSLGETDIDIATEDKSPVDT
Sequence of Lysosomal acid glucosylceramidase (Homo sapiens) (P04062 whole entry, looked up): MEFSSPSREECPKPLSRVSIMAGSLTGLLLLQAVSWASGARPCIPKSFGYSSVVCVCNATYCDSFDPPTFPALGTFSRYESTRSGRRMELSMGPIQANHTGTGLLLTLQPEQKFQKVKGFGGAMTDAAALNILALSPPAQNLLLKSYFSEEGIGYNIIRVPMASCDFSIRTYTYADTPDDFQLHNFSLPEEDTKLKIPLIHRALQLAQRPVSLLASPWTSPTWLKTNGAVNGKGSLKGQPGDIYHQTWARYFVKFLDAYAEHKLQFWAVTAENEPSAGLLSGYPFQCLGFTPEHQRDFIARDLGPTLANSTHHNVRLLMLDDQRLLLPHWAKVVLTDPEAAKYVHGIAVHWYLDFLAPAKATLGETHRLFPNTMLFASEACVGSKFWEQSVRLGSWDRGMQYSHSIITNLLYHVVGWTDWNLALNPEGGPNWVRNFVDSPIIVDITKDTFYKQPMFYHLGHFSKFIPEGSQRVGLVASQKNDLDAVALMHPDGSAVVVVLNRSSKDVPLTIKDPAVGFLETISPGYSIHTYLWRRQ
Sequence of Glucocorticoid receptor (Homo sapiens) (P04150 whole entry, looked up, the tested form may be a part): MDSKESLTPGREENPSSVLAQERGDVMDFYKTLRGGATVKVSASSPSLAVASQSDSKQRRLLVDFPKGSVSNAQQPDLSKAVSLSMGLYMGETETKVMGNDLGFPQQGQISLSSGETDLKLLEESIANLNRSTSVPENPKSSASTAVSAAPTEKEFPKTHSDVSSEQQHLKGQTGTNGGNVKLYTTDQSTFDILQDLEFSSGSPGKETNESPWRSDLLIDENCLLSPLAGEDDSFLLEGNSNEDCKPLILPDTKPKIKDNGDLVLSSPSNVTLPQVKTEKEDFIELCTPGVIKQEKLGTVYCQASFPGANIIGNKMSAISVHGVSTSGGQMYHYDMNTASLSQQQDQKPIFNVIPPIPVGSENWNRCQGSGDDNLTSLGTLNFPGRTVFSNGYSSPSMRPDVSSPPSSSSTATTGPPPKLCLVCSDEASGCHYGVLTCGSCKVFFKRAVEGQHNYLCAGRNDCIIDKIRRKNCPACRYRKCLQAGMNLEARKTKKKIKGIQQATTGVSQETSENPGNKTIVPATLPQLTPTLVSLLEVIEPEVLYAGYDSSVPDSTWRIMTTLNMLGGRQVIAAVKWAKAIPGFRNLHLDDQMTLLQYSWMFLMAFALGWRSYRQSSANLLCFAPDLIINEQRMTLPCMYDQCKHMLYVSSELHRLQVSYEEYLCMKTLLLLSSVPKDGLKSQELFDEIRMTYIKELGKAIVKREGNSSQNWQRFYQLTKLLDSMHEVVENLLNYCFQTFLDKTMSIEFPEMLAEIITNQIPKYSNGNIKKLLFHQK
Sequence of Dual specificity protein kinase CLK4 (Homo sapiens) (Q9HAZ1 whole entry, looked up): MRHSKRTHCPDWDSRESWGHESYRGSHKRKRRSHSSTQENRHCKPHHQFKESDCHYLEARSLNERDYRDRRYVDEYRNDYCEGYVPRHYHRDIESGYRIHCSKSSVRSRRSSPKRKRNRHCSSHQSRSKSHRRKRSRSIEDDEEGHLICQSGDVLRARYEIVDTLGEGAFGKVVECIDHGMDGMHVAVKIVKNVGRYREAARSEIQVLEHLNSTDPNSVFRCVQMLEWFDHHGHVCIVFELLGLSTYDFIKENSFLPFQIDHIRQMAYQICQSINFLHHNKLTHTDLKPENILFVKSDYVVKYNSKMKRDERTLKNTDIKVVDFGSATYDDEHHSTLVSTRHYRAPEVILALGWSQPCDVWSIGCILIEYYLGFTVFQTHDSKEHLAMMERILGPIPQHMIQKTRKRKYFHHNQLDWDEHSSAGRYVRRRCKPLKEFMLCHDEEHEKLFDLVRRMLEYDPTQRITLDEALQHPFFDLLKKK
Sequence of Cytochrome P450 2C9 (Homo sapiens) (P11712 whole entry, looked up): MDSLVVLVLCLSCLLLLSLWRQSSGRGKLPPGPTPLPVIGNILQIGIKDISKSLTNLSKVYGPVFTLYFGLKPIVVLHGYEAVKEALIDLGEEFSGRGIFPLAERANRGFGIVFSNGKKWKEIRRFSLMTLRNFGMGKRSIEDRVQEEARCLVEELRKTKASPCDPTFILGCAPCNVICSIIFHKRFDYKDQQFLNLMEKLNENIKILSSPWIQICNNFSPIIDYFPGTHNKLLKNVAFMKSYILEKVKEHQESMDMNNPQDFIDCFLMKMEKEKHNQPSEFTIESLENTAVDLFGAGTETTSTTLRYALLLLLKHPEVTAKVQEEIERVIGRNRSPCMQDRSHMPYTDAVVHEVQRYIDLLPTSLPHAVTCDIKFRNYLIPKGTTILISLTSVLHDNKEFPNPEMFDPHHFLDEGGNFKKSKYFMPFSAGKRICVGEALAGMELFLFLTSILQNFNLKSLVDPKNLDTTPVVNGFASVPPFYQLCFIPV
Sequence of Ubiquitin carboxyl-terminal hydrolase 1 (Homo sapiens) (O94782 whole entry, looked up): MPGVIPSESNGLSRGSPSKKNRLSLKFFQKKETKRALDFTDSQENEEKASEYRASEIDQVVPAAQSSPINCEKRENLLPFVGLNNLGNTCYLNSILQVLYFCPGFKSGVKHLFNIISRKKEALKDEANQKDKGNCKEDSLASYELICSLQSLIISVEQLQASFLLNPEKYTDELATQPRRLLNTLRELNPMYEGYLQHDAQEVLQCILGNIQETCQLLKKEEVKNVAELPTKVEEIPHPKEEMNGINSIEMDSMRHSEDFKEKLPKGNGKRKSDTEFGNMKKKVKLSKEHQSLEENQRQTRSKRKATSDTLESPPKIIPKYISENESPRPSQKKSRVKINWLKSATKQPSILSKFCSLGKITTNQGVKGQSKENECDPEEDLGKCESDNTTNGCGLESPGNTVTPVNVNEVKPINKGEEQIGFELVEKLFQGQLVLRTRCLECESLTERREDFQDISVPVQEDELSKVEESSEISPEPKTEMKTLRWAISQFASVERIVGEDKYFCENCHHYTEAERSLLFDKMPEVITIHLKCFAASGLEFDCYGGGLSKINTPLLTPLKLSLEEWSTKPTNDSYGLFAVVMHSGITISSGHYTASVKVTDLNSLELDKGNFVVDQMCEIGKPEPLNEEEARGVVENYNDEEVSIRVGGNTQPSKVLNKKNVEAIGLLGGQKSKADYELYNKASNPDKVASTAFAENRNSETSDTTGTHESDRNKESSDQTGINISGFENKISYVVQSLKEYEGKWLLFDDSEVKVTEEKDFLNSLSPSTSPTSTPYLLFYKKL
Sequence of Cytochrome P450 1A2 (Homo sapiens) (P05177 whole entry, looked up): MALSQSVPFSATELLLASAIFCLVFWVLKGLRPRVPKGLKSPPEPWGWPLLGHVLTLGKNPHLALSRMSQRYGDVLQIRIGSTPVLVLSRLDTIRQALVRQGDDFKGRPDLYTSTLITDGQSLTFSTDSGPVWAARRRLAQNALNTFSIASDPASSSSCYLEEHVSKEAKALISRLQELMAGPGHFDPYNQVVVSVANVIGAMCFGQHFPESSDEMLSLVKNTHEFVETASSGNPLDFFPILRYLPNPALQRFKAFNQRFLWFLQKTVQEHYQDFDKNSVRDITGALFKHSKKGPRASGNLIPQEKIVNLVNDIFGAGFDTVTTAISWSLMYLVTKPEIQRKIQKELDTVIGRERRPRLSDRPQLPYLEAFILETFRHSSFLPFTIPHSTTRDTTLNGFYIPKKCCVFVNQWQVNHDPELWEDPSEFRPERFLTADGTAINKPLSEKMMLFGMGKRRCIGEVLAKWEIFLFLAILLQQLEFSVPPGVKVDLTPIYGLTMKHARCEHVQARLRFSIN

Cc1cnc(CNc2cc(-c3ccccc3C)ncn2)cn1
inactive: Potency [1] > 11.4 µM | activity change, negative = inhibition [2] -5.18% | activity change, negative = inhibition [4] 14% | activity, negative = inhibition [5] 4.06% | Potency [6] > 46 µM | Potency [7] > 46 µM | Potency [8] | Potency [9] | Potency [10] | Potency [12] | Potency [13] | outcome [14]
active: Potency [3] 12.6 µM | Potency [11] 3.16 µM

CC(=O)NCCNc1nc(-c2cccc(NS(C)(=O)=O)c2)nc2ccccc12
inactive: Potency [1] > 11.4 µM | activity change, negative = inhibition [2] -17.6% | activity change, negative = inhibition [4] -1.12% | activity, negative = inhibition [5] -3.86% | Potency [6] > 46 µM | Potency [7] > 46 µM | Potency [8] | Potency [9] | Potency [11] | Potency [12] | Potency [13] | outcome [14]
active: Potency [3] 15.8 µM

Cc1ccccc1-c1cc(N(C)Cc2ccco2)ncn1
active: Potency [3] 3.98 µM | Potency [15] 6.31 µM
inactive: Potency [1] > 11.4 µM | activity change, negative = inhibition [2] 7.17% | activity change, negative = inhibition [4] -15.6% | activity, negative = inhibition [5] 8.71% | Potency [6] > 46 µM | Potency [7] > 46 µM | Potency [8] | Potency [9] | Potency [12] | Potency [13] | outcome [14]

CN(C)c1nc(-c2ccccc2C(F)(F)F)nc2ccccc12
inactive: activity change, negative = inhibition [16] 37.2% [at 2.29 µM]

COc1cccc(-c2cncnc2NCc2cccs2)c1
active: Potency [16] 398 nM

NC[C@@H]1O[C@H](O[C@H]2[C@H](O)[C@H](O[C@H]3[C@@H](O)[C@H](N)C[C@H](N)[C@H]3O[C@H]3O[C@H](CN)[C@H](O)[C@H](O)[C@H]3N)O[C@@H]2CO)[C@@H](N)[C@@H](O)[C@@H]1O
inactive: activity, negative = inhibition [17] -26.7% [at 4.49 µM]

CCC(=O)O[C@@H]1CC(=O)O[C@H](C)C/C=C/C=C/[C@@H](O)[C@H](C)C[C@H](CC=O)[C@H](OC2O[C@H](C)[C@@H](O[C@H]3C[C@@](C)(O)[C@@H](OC(=O)CC)[C@H](C)O3)[C@H](N(C)C)[C@H]2O)[C@H]1OC (some centres undefined)
inactive: outcome [17]

COc1ccc(-n2c(=O)c(-c3cn(C)c4ccccc34)nc3cncnc32)cc1
active: Potency [3] 0.316 µM
inactive: Potency [1] > 11.4 µM | activity change, negative = inhibition [2] -24.9% | activity change, negative = inhibition [4] 6.02% | activity, negative = inhibition [5] -19.8% | Potency [6] > 9.22 µM | Potency [7] > 46 µM | Potency [8] | Potency [9] | Potency [16] | Potency [11] | outcome [14]

Cc1nc2cncnc2n(-c2ccccc2)c1=O
active: Potency [3] 10 µM
inactive: Potency [1] > 11.4 µM | activity change, negative = inhibition [2] -11.8% | activity change, negative = inhibition [4] -0.117% | activity, negative = inhibition [5] -12.5% | Potency [6] > 9.22 µM | Potency [7] > 46 µM | Potency [8] | Potency [9] | Potency [11] | outcome [14]

COCCn1c(=O)c(-c2cc(F)cc(F)c2)nc2cnc(Oc3cccc(Cl)c3)nc21
active: Potency [3] 5.01 µM | Potency [16] 3980 nM
inactive: Potency [1] > 11.4 µM | activity change, negative = inhibition [2] 30.2% | activity change, negative = inhibition [4] -9.31% | activity, negative = inhibition [5] 24.9% | Potency [6] > 9.22 µM | Potency [7] > 46 µM | Potency [8] | Potency [9] | Potency [11] | outcome [14]

Reference: PubChem BioAssay (NCATS)
